From PubChem BioAssay (NCATS)
Results filed as inconclusive are left out. Where a call stands in place of a potency, no number is given. The source made the active and inactive calls. Unless noted, calls follow the shape of the dose curve; as a rule, active = well fitted curve in the direction sought with a large enough effect; inconclusive = small, poorly fitted or top-dose-only effect, or another doubt; inactive = no such curve, though single readings can be large; an effect the other way counts as inactive or inconclusive.

Target: Alpha-galactosidase (Coffea arabica) (UniProt Q42656)
Sequence (Q42656 whole entry, looked up): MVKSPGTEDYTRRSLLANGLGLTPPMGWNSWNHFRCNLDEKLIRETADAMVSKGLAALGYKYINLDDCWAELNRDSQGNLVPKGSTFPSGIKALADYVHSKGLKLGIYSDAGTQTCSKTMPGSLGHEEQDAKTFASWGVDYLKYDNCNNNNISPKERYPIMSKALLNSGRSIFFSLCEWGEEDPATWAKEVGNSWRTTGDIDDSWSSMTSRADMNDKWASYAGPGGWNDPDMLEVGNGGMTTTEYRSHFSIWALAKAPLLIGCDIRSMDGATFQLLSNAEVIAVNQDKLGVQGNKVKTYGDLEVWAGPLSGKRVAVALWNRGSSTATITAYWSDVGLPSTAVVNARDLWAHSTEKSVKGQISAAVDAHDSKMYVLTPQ
Assay: Counterscreen for Glucocerebrosidase Inhibitors: qHTS Assay for Coffee Bean alpha-Galactosidase at pH 4.5 (AID 957)
Conditions: purified coffee bean alpha-galactosidase, fluorogenic substrate; series mostly up to 76.9 µM
Procedure, shortened: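 Coffee bean enzyme (2 nM) with 80 uM 4-methylumbelliferyl alpha-D-galactopyranoside in 50 mM citric acid, 0.005% Tween-20, pH 4.5, 20 min at room temperature; compounds 0.7 nM–77 uM. Stopped at pH 10, fluorescence 365/440 nm; AC50 from Hill fits.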

**Q.** Which outcome does the source give for O=C(Nc1ccccc1)c1cc([N+](=O)[O-])ccc1Cl here?
**A.** inactive

**Q.** Which outcome does the source give for NC(=Nc1ccccc1)NC(=O)c1nc(Cl)c(N)nc1N here?
**A.** inactive

**Q.** For Cc1ccc(S(=O)(=O)N[C@@H](Cc2ccccc2)C(=O)CCl)cc1, which outcome is on record?
**A.** inactive

**Q.** Which outcome does the source give for O=C(O)Cc1ccc(O)c(O)c1 here?
**A.** inactive

**Q.** With CCCC(=O)NCCc1c2n(c3ccc(OC)cc13)CCCc1ccccc1-2 as the compound, how does the outcome read?
**A.** inactive

**Q.** With O=c1c(-c2ccc(O)cc2)coc2cc(O)ccc12 as the compound, how does the outcome read?
**A.** inactive

**Q.** With COc1cc2ncnc(Nc3cccc(Cl)c3)c2cc1OC as the compound, how does the outcome read?
**A.** inactive

**Q.** For OCc1ccc(-c2nn(Cc3ccccc3)c3ccccc23)o1, which outcome is on record?
**A.** inactive

Target: Alpha-galactosidase (Coffea arabica) (UniProt Q42656)
Assay: Counterscreen for Glucocerebrosidase Inhibitors: qHTS Assay for Coffee Bean alpha-Galactosidase at pH 5.9 (AID 998)
Conditions: coffee bean alpha-galactosidase enzyme assay; series mostly up to 76.9 µM
Procedure, shortened: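 Green coffee bean enzyme (2 nM final) was incubated with compounds (0.7 nM–77 uM) and 4-methylumbelliferyl alpha-D-galactopyranoside (80 uM) in citrate buffer pH 5.9, 20 min at room temperature. High-pH stop; fluorescence 365/440 nm; AC50 from Hill fits.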

**Q.** Which outcome does the source give for O=C(Nc1ccccc1)c1cc([N+](=O)[O-])ccc1Cl here?
**A.** inactive

**Q.** Which outcome does the source give for NC(=Nc1ccccc1)NC(=O)c1nc(Cl)c(N)nc1N here?
**A.** inactive

**Q.** For Cc1ccc(S(=O)(=O)N[C@@H](Cc2ccccc2)C(=O)CCl)cc1, which outcome is on record?
**A.** inactive

**Q.** Which outcome does the source give for O=C(O)Cc1ccc(O)c(O)c1 here?
**A.** inactive

**Q.** With CCCC(=O)NCCc1c2n(c3ccc(OC)cc13)CCCc1ccccc1-2 as the compound, how does the outcome read?
**A.** inactive

**Q.** For O=c1c(-c2ccc(O)cc2)coc2cc(O)ccc12, which outcome is on record?
**A.** inactive

**Q.** For COc1cc2ncnc(Nc3cccc(Cl)c3)c2cc1OC, which outcome is on record?
**A.** inactive

**Q.** Which outcome does the source give for OCc1ccc(-c2nn(Cc3ccccc3)c3ccccc23)o1 here?
**A.** inactive

System: not listed separately
Assay: Validation screen for inhibitors of Lassa infection (AID 463096; calls by dose curve; also: potency is read from the fitted curve at half-maximal effect)
Conditions: Lassa virus infection, cell-based; series mostly up to 46.1 µM

**Q.** For CCCCCC(O)c1cccc(OCc2ccc3ccccc3n2)c1 (configuration not stated), which Potency is on record?
**A.** inactive

**Q.** Which Potency does the source give for Cc1ccc(S(=O)(=O)N[C@@H](Cc2ccccc2)C(=O)CCl)cc1 here?
**A.** 7.08 µM (active)

**Q.** For CC(N)(Cc1ccc(O)c(O)c1)C(=O)O (configuration not stated), which Potency is on record?
**A.** inactive

**Q.** For CCCC(=O)NCCc1c2n(c3ccc(OC)cc13)CCCc1ccccc1-2, which Potency is on record?
**A.** inactive

**Q.** For O=C1OC(=O)C2C3CCC(O3)C12 (configuration not stated), which Potency is on record?
**A.** inactive

**Q.** With O=c1c(-c2ccc(O)cc2)coc2cc(O)ccc12 as the compound, how does the Potency read?
**A.** inactive

**Q.** Which Potency does the source give for COc1cc2ncnc(Nc3cccc(Cl)c3)c2cc1OC here?
**A.** inactive

**Q.** For OCc1ccc(-c2nn(Cc3ccccc3)c3ccccc23)o1, which Potency is on record?
**A.** 4.47 µM (active)

System: not listed separately
Assay: Inducers of the Endoplasmic Reticulum Stress Response (ERSR) in human glioma: Validation (AID 504836)
Conditions: human glioma cells, ER stress response reporter; series mostly up to 38.3 µM
Procedure, shortened: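 Stably transfected U87-MG human glioma cells carrying a GRP78-based luminescent sensor were seeded at 1000 cells/well, pin-dosed with compounds and incubated 16 h. Luciferase reagent was then added, and end-point luminescence was read after 10 min at room temperature.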

**Q.** With CCCCCC(O)c1cccc(OCc2ccc3ccccc3n2)c1 (configuration not stated) as the compound, how does the outcome read?
**A.** inactive

**Q.** With Nc1ncnc2c1nc(Br)n2C1OC2COP(=O)(O)O[C@@H]2C1O (some centres not stated) as the compound, how does the outcome read?
**A.** inactive

**Q.** With O=C(Nc1ccccc1)c1cc([N+](=O)[O-])ccc1Cl as the compound, how does the outcome read?
**A.** inactive

**Q.** Which outcome does the source give for Nc1nc(Cl)nc2c1ncn2[C@@H]1O[C@H](COP(=O)(O)OP(=O)(O)OP(=O)(O)O)[C@@H](O)[C@H]1O here?
**A.** inactive

**Q.** Which outcome does the source give for NC(=Nc1ccccc1)NC(=O)c1nc(Cl)c(N)nc1N here?
**A.** inactive

**Q.** With Cc1ccc(S(=O)(=O)N[C@@H](Cc2ccccc2)C(=O)CCl)cc1 as the compound, how does the outcome read?
**A.** inactive

**Q.** For CC(N)(Cc1ccc(O)c(O)c1)C(=O)O (configuration not stated), which outcome is on record?
**A.** inactive

**Q.** For O=C(O)Cc1ccc(O)c(O)c1, which outcome is on record?
**A.** inactive

**Q.** Which outcome does the source give for CCCC(=O)NCCc1c2n(c3ccc(OC)cc13)CCCc1ccccc1-2 here?
**A.** inactive

**Q.** Which outcome does the source give for O=C1OC(=O)C2C3CCC(O3)C12 (configuration not stated) here?
**A.** inactive

**Q.** For COc1cc2ncnc(Nc3cccc(Cl)c3)c2cc1OC, which outcome is on record?
**A.** inactive

**Q.** Which outcome does the source give for CC(C)NC[C@@H](O)c1ccc(O)c(O)c1 here?
**A.** inactive

**Q.** With OCc1ccc(-c2nn(Cc3ccccc3)c3ccccc23)o1 as the compound, how does the outcome read?
**A.** inactive
